The text below walks through data of the OligoGym collection.
Also: reference of the scale not given here.

In one assay the target is MYO1F. Nature of the assay: pooled miR-30 sensor sort-seq; sequence = guide strand. The following applies: shRNA.
Take TTGGCTGCCACTGTCTTCCCAG: the sensor-assay potency score (higher = more potent) is -0.239. On to TTGTTGTTGCGCACAGTCTTGG, for which the sensor-assay potency score (higher = more potent) is -0.625.

Turning to TTGGCTTGTTTCTTGATCTTGG, the sensor-assay potency score (higher = more potent) was found to be 0.371.

With TTCTTCACTTTCTCTCGCCCAA, the sensor-assay potency score (higher = more potent) is -0.544. Same read-out and setting: with AAAGTCGCTTCTGTCGTCCGTG the figure was -0.528; with TTCCGGTACATGTTGTCCGTGA, 0.0719; with TTCTGGAAGATCTCGAAGCCGT, -0.863.

Regarding TAGTGTGTCGCTGAAGGTGAGG, the sensor-assay potency score (higher = more potent) is -0.748.

TTGAGCACTGCCAAGTCGCCGA showed a sensor-assay potency score (higher = more potent) of -0.541.

The next assay addresses MYRIP. The assay is described as above. The note with it: shRNA.
TTATCTCTTATAAACACTCTAA came in with a sensor-assay potency score (higher = more potent) of -0.392. As for ATCTTCTGCAGGATTGTCGTGG, the sensor-assay potency score (higher = more potent) was -0.78. As for TTTTGCTTTGAATCACACCAAC, the sensor-assay potency score (higher = more potent) is -1.21. On to ATTGCTAACTCGTACAGCCTGT, for which the sensor-assay potency score (higher = more potent) is -0.149. In turn, TTTTGCTCTTCTGTTTTCGTAT returned a sensor-assay potency score (higher = more potent) of -0.368.

Take TGACACATAACACAGCATCAGC: the sensor-assay potency score (higher = more potent) is -1.31. As to TAACACAACAATAGTTGCTTTT, the sensor-assay potency score (higher = more potent) was -1.01.

As for TTAAATAATAATTCCCACCTTC, the sensor-assay potency score (higher = more potent) is 0.152. Sequence TTTAATAGTAAATTAAATCTTT showed a sensor-assay potency score (higher = more potent) of -0.26. Take TTTTCGTATAATCTTCTGCAGG: the sensor-assay potency score (higher = more potent) was -1.35.

The target in the next assay is MYST1. The assay is described as above. The note with it: shRNA.
In turn, TACTTGACCATATTGAGGGATT showed a sensor-assay potency score (higher = more potent) of -1.22.

For the sequence TACAGCATCCTTCACTGTCTTG, the sensor-assay potency score (higher = more potent) is -0.889. For TTTGAGGTGCTCCTCCACCAGC, the sensor-assay potency score (higher = more potent) was -1.45. For TTTGCCATCAACTTCGTGCACG, the sensor-assay potency score (higher = more potent) was -0.42.

The sequence TTGCGGTAGATCTCTTTCCCGG yielded a sensor-assay potency score (higher = more potent) of -0.991.

Consider TTGATGGACAGTGTGCCCCGGA, for which the sensor-assay potency score (higher = more potent) is -0.00673. On to TTGGTTGCGAGTGATCTTGCGC, for which the sensor-assay potency score (higher = more potent) is -0.436. TTGTCCACATACTTCACCTTGG came in with a sensor-assay potency score (higher = more potent) of -0.263.

In the case of TATTTCATGTACTTGAGGCAGT, the sensor-assay potency score (higher = more potent) worked out at 0.803. Sequence TACTTCTCTGAGTTCTTCTGTA came in with a sensor-assay potency score (higher = more potent) of 0.544.

Sequence TTGACTTGCTTGTGCTTGGGGG returned a sensor-assay potency score (higher = more potent) of 0.169. On the same count and under the same terms, with TACTTGAGGCAGTACTCGCAGA the figure was -0.834.

A further assay addresses MYST4. The description is as above. The following applies: shRNA.
As for TTACTGTTAGCACAACACTTGT, the sensor-assay potency score (higher = more potent) is -0.946. With TATACAATAACTGAAATGCTAA, the sensor-assay potency score (higher = more potent) is -0.972. The same measure, in the same setting: in the case of TTTGATGAGATCATCTTCTGGT it was 1.05. On to TTGGCTTTTAGCACCATCTGGA, for which the sensor-assay potency score (higher = more potent) stood at 0.342. TTTTCGATTGTACTTTTGCAGG gave a sensor-assay potency score (higher = more potent) of -1.34. TTGAGTCTCGGCACAATCCTGA showed a sensor-assay potency score (higher = more potent) of 0.672. For the sequence TTATTTTCTGTATAGCTTCAAG, the sensor-assay potency score (higher = more potent) is -0.855. On to TTTGAGAACTGAGCCATCCTGA, for which the sensor-assay potency score (higher = more potent) was determined as 0.202. Same read-out and setting: in the case of TTACAGACAACAATCGTTGCTT it was 0.972.
